Assay results reported in PubChem BioAssay (NCATS).
Inconclusive results are not listed. Values without a mark were called inactive. Calls of active or inactive are those of the source. The call rests on the fitted dose curve; in most records, active means well fitted cell-killing curve with a large enough effect; inconclusive means small, poorly fitted or top-dose-only effect, or effect the other way; inactive means flat fitted curve, though single readings scatter. *1 amine or outer side, *2 acyl side, *3 side chain or, on linkers, in order; H or OH if unused. Where a SMILES comes first, the peptide text is derived from it. [ ]: non-standard residue; d: D form. X4 = CC(C)=CCc1cc(C(O)C(N[*:1])C(=O)[*:2])ccc1O

tested on: Tov-21-G; assay: Primary qHTS to identify gynecologic anti-cancer compounds using libraries of approved drugs and bioactive compounds (AID 1345084); conditions: Gynecologic cancer cell panel viability, ATPlite luminescence, 48 h; series mostly up to 57.5 µM; activity change, negative = cytotoxicity: at the top concentration; further: nearly all actives have a fitted effect of over 55% in size
Outline: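 48 h compound exposure at 37 C, 5% CO2; five-point qHTS. ATPlite luminescence readout of cell ATP.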
On the % scale 0 is the no-effect control and ±100 the full control effect; potency means the concentration at half of the fitted maximal effect.

SMILES | activity change, negative = cytotoxicity | Potency
CN(C)CC1CCOC1(c1ccccc1)c1ccccc1 (configuration not stated) | 2.82% [at 25.3 µM] | –
O=C(OC1C=C(CO)C2C(OC3OC(CO)C(O)C(O)C3O)OC=CC12)c1ccc(O)cc1 (configuration not stated) | -5.98% [at 25.3 µM] | –
CC1(C)CC[C@]2(C(=O)OC3OC(CO)C(O)C(O)C3O)CC[C@]3(C)C(=CCC4[C@@]5(C)CC[C@H](OC6OC(C(=O)O)C(O)C(OC7OC(CO)C(O)C(O)C7O)C6O)C(C)(C)C5CC[C@]43C)C2C1 (some centres not stated) | -2.48% [at 11.6 µM] | –
CC(C)=CCc1cc(C(O)C2NC(=O)CNC(=O)C(Cc3c[nH]c4ccccc34)NC(=O)C3CCCN3C(=O)CNC(=O)C(C(C)C)NC(=O)CNC2=O)ccc1O (configuration not stated) (cyclo(G[X4]GVGPW); configuration not given here) | -4.16% [at 11.6 µM] | –
COc1ccc(CCO[C@@H]2CCCC[C@H]2N2CC[C@@H](O)C2)cc1OC | 2.63% | –
COC(=O)C1=CO[C@@H](O[C@@H]2O[C@H](CO)[C@@H](O)[C@H](O)[C@H]2O)[C@@H]2C(COC(C)=O)=C[C@H](O)[C@H]12 | 7.47% [at 25.3 µM] | –
CC12CCC(OC3OC(CO)C(O)C(OC4OC(CO)C(O)C(O)C4O)C3O)CC1=CCC1C2CCC2(C)/C(=C3/COC(=O)C3)CCC12O (configuration not stated) | -10.6% [at 25.3 µM] | –
C/C1=C\[C@H]2OC(=O)[C@@H](C)[C@@H]2CC/C(C(=O)O)=C/CC1 | -0.0038% | –
CC12CCC(OC3OC(CO)C(O)C(OC4OC(CO)C(O)C(O)C4O)C3O)CC1CCC1C2CCC2(C)/C(=C3/COC(=O)C3)CCC12O (configuration not stated) | 3.98% [at 25.3 µM] | –
CC1(C)CCC[C@@]2(C)C1[C@H](OC(=O)/C=C/C=C/C(=O)O)C=C1COC(=O)[C@@]12O (some centres not stated) | 3.42% [at 38.5 µM] | –
CO/N=C(/C(=O)N[C@@H]1C(=O)N2C(C(=O)O)=C(Cn3ccc(=N)n3CCO)CS[C@H]12)c1csc(N)n1 | 7.06% | –
CC(C)=CCC[C@](C)(O)[C@H]1CC[C@]2(C)[C@@H]1[C@H](O)CC1[C@@]3(C)CC[C@H](O)C(C)(C)[C@@H]3[C@@H](O[C@@H]3O[C@H](CO)[C@@H](O)[C@H](O)[C@H]3O[C@@H]3O[C@H](CO)[C@@H](O)[C@H](O)[C@H]3O)C[C@]12C (some centres not stated) | 0.934% [at 25.3 µM] | –
C[C@@H]1O[C@@H](O[C@H]2[C@H](OC(=O)[C@]34CCC(C)(C)C[C@H]3C3=CCC5[C@@]6(C)C[C@H](O)[C@H](O[C@@H]7O[C@H](CO)[C@@H](O)[C@H](O)[C@H]7O)[C@@](C)(CO)C6[C@H](O)C[C@@]5(C)[C@]3(C)CC4)OC[C@H](O)[C@@H]2O)[C@H](O)[C@H](O)[C@H]1O[C@@H]1OC[C@@H](O)[C@H](O[C@@H]2OC[C@](O)(CO)[C@H]2O)[C@H]1O (some centres not stated) | -2.34% [at 6.55 µM] | –
CC(=O)OC1C(O)CC2(C)C(CCC(C)C23Cc2c(O)cc(CO)c(C=O)c2O3)C1(C)C (configuration not stated) | -20.4% [at 25.3 µM] | –
C/C(=C\CCC(C)CCO)C(=O)OC1(C)CCC2C(C(=O)O)=COC(OC3OC(CO)C(O)C(O)C3O)C21 (configuration not stated) | 1.83% [at 25.3 µM] | –
NC1(C(=O)NC(CCO)c2ccc(Cl)cc2)CCN(c2ncnc3[nH]ccc23)CC1 (configuration not stated) | – | 1260 nM (active)
CC1(C)CCCC2(C)C(C(=O)O)=CCC12 (configuration not stated) | -6.65% | –
CCC(C)/C=C(C)/C=C/c1cc2c(cn1)C(=O)C(C)(OC(C)=O)C(O)=C2Cl (configuration not stated) | -2.45% [at 38.5 µM] | –
O=S(=O)(Nc1ccccn1)c1ccc(N=Cc2c(O)[nH]c3ccc4ncsc4c23)cc1 | 18.8% [at 11.6 µM] | –

SMILES | activity change, negative = cytotoxicity | Potency
CC(O)/C=C/C1(O)C(C)C(O[C@@H]2O[C@H](CO)[C@@H](O)[C@H](O)[C@H]2O)C(O)CC1(C)C (some centres not stated) | -4.05% [at 25.3 µM] | –
COC(=O)C12CCC(C)C(C)C1C1=CCC3C4(C)CCC(OC(C)=O)C(C)(C)C4CCC3(C)C1(C)CC2 (configuration not stated) | 5.05% [at 25.3 µM] | –
C=C1C(=O)O[C@H](CCC)[C@H]1C(=O)O | 6.33% | –
CCOc1cc(CC(=O)NC(CC(C)C)c2ccccc2N2CCCCC2)ccc1C(=O)O (configuration not stated) | -8.18% | –
COC1=CC(=O)CC(C)C12Oc1cc(OC)cc(O)c1C2=O (configuration not stated) | -3.41% | –
O=C1CCC(=O)N(O)CCCCCNC(=O)CCC(=O)N(O)CCOCCNC(=O)CCC(=O)N(O)CCCCCN1 | -0.63% [at 25.3 µM] | –
CCc1ccc(Cc2ccc3c(c2)[C@]2(OC3)O[C@H](CO)[C@@H](O)[C@H](O)[C@H]2O)cc1 | 1.08% | –
C=C(C(=O)O)C1CCC2(C)CCC(O)C(=C)C2C1 (configuration not stated) | 1.94% | –
C=C(C)C1CCC2(C(=O)O[C@@H]3O[C@H](CO[C@@H]4O[C@H](CO)[C@@H](O)[C@H](O)[C@H]4O)[C@@H](O)[C@H](O[C@@H]4O[C@@H](C)[C@H](O)[C@@H](O)[C@H]4O)[C@H]3O)CCC3(C(=O)O)C(CCC4C5(C)CCC(O)C(C)(C)C5CCC43C)C12 (some centres not stated) | 9.18% [at 11.6 µM] | –
CC(NC(=O)C(O)C(C)C)C(=O)NC1C(=O)N(C)CCc2ccccc21 (configuration not stated) | -0.966% | –
CC(=O)O[C@@H]1[C@H](O)[C@@H](O[C@@H]2O[C@@H](C)[C@H](O[C@@H]3OC[C@@H](O)[C@H](O[C@@H]4OC[C@@H](O)[C@H](O)[C@H]4O)[C@H]3O)[C@@H](O[C@@H]3O[C@H](CO)[C@@H](O)[C@H](O)[C@H]3O)[C@H]2O)[C@H](OC(=O)[C@]23CCC(C)(C)C[C@H]2C2=CCC4[C@@]5(C)CC[C@H](O[C@@H]6O[C@H](C(=O)O)[C@@H](O)[C@H](O[C@@H]7OC[C@@H](O)[C@H](O)[C@H]7O)[C@H]6O[C@@H]6O[C@H](CO)[C@H](O)[C@H](O)[C@H]6O)[C@@](C)(C=O)C5CC[C@@]4(C)[C@]2(C)CC3)O[C@@H]1C (some centres not stated) | -5.86% [at 6.55 µM] | –
CCN(Cc1cccnc1)C(=O)CN(c1ccc(OC)nc1)S(=O)(=O)c1ccccc1C | -2.96% | –
COc1ccc(CN2C(=O)C(=O)c3cc(S(=O)(=O)N4CCC[C@H]4COc4cccnc4)ccc32)cc1 | 15.3% | –
CC1=CC(=O)[C@]2(O[C@@H]3O[C@@H](C)[C@H](O)[C@@H](O)[C@H]3OC(=O)/C=C/c3ccccc3)C=CO[C@@H](O[C@@H]3O[C@H](CO)[C@@H](O)[C@H](O)[C@H]3O)[C@H]12 | -2.57% [at 25.3 µM] | –
O=C(O)c1ccccc1NC(=O)N1CCC(c2ccccc2C(F)(F)F)CC1 | 7.27% | –
Nc1nc2c(ncn2[C@@H]2O[C@H](CO)[C@@H](O)[C@H]2O)c(=O)[nH]1 | -1.7% | –
C/C1=C\C[C@]2(C)C(=O)C(O)=C([C@H](C)CO)[C@H]2C/C=C(\C)[C@@H](O)CC/C(C)=C/CC1 | 5.45% [at 38.5 µM] | –
C[C@]12C[C@@H](O)[C@@H]3C[C@@]1(O[C@@H]1O[C@H](CO)[C@@H](O)[C@H](O)[C@H]1O)[C@]3(COC(=O)c1ccccc1)C(=O)O2 | 23.2% [at 25.3 µM] | –
